The source made the active and inactive calls.
Assays:
[1] = system: PRMT1 (protein arginine N-methyltransferase 1); test: small molecules binding arginine methyltransferase PRMT1 – biochemical, small-molecule microarray, 635 nm fluorescence, primary screen (AID 1088); details: higher = more signal;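 also: binding of Prmt1 protein to compounds spotted on small-molecule microarray slides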
[2] = growth effects on S. cerevisiae YJM789 – YJM789 clinical isolate, OD600, 24 h, basal, primary screen (AID 1089); details: higher = more signal, called active from +8 up or from −8 down;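 also: growth of clinical yeast isolate S. cerevisiae YJM 789 seeded 1000 cells per well; test concentration not given here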
[3] = S. pombe growth modifiers, basal conditions – strain 972, OD600, 24 h, no modulator, primary screen (AID 1090);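 also: basal condition with compound alone and no growth modifier present; test concentration not given here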; details: S. pombe 972 growth, higher = more signal, called active from +8 up or from −8 down
[4] = budding yeast growth modifiers under rapamycin – strain BY4716, OD600, 96 h, primary screen (AID 1091); also: test concentration not given here; details: S. cerevisiae BY4716 + rapamycin, higher = more signal, called active from +8 up or from −8 down
[5] = molecular target: Torsin-1A-interacting protein 2 (Homo sapiens) (UniProt Q8NFQ8); test: small molecules binding lysate-expressed LULL1 – cell lysate, human LULL1 lysate, 635/667 nm fluorescence, primary screen (AID 1092); details: small-molecule microarray, hLULL1 lysate binding, 635 nm fluorescence; higher = more signal;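 also: probe is lysate of COS7 cells overexpressing human LULL1; score merges per-feature 667 nm fluorescence with signal-to-noise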
Chain of Torsin-1A-interacting protein 2 (Homo sapiens) (Q8NFQ8 whole entry, looked up): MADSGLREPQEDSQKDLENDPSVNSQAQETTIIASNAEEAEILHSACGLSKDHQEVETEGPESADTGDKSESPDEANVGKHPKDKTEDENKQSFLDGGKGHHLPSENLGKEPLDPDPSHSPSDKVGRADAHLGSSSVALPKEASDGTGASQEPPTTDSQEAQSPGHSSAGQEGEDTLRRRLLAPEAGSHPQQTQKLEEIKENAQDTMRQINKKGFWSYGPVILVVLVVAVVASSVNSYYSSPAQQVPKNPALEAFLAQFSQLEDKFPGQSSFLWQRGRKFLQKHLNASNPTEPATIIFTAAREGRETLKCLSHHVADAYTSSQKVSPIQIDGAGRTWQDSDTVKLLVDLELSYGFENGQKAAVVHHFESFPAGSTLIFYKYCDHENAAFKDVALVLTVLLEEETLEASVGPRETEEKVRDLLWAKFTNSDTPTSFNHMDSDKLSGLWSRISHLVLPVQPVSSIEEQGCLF

[6] = optical density change of DRC41 E. coli – strain DRC41, OD650, 24 h, E. coli filamentation project, primary screen (AID 1093);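 also: MC1000 strain lacking acrAB efflux and sulA so SOS filamentation is blocked; test concentration not given here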; details: E. coli DRC41 growth, higher = more signal, called active from +8 up or from −8 down
[7] = probe aLefty2 binding to arrayed compounds – biochemical, biotinylated probe, 635/667 nm fluorescence, primary screen (AID 1094); details: small-molecule microarray, higher = more signal;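 also: score merges spot fluorescence near 667 nm with spot signal-to-noise ratio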
[8] = system: Noggin (protein binding on small-molecule microarray); test: small molecules binding Noggin protein – biochemical, 635/667 nm fluorescence, primary screen (AID 1095); details: 635 nm fluorescence, higher = more signal;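 also: score merges 667 nm feature fluorescence with signal to noise over triplicate slides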
[9] = molecular target: Neurogenic locus notch homolog protein 3 (Homo sapiens) (UniProt Q9UM47); test: small molecules binding NOTCH3 protein – biochemical, 635/667 nm fluorescence, primary screen (AID 1096); details: small-molecule microarray, 635 nm fluorescence, higher = more signal
Chain of Neurogenic locus notch homolog protein 3 (Homo sapiens) (Q9UM47 whole entry, looked up): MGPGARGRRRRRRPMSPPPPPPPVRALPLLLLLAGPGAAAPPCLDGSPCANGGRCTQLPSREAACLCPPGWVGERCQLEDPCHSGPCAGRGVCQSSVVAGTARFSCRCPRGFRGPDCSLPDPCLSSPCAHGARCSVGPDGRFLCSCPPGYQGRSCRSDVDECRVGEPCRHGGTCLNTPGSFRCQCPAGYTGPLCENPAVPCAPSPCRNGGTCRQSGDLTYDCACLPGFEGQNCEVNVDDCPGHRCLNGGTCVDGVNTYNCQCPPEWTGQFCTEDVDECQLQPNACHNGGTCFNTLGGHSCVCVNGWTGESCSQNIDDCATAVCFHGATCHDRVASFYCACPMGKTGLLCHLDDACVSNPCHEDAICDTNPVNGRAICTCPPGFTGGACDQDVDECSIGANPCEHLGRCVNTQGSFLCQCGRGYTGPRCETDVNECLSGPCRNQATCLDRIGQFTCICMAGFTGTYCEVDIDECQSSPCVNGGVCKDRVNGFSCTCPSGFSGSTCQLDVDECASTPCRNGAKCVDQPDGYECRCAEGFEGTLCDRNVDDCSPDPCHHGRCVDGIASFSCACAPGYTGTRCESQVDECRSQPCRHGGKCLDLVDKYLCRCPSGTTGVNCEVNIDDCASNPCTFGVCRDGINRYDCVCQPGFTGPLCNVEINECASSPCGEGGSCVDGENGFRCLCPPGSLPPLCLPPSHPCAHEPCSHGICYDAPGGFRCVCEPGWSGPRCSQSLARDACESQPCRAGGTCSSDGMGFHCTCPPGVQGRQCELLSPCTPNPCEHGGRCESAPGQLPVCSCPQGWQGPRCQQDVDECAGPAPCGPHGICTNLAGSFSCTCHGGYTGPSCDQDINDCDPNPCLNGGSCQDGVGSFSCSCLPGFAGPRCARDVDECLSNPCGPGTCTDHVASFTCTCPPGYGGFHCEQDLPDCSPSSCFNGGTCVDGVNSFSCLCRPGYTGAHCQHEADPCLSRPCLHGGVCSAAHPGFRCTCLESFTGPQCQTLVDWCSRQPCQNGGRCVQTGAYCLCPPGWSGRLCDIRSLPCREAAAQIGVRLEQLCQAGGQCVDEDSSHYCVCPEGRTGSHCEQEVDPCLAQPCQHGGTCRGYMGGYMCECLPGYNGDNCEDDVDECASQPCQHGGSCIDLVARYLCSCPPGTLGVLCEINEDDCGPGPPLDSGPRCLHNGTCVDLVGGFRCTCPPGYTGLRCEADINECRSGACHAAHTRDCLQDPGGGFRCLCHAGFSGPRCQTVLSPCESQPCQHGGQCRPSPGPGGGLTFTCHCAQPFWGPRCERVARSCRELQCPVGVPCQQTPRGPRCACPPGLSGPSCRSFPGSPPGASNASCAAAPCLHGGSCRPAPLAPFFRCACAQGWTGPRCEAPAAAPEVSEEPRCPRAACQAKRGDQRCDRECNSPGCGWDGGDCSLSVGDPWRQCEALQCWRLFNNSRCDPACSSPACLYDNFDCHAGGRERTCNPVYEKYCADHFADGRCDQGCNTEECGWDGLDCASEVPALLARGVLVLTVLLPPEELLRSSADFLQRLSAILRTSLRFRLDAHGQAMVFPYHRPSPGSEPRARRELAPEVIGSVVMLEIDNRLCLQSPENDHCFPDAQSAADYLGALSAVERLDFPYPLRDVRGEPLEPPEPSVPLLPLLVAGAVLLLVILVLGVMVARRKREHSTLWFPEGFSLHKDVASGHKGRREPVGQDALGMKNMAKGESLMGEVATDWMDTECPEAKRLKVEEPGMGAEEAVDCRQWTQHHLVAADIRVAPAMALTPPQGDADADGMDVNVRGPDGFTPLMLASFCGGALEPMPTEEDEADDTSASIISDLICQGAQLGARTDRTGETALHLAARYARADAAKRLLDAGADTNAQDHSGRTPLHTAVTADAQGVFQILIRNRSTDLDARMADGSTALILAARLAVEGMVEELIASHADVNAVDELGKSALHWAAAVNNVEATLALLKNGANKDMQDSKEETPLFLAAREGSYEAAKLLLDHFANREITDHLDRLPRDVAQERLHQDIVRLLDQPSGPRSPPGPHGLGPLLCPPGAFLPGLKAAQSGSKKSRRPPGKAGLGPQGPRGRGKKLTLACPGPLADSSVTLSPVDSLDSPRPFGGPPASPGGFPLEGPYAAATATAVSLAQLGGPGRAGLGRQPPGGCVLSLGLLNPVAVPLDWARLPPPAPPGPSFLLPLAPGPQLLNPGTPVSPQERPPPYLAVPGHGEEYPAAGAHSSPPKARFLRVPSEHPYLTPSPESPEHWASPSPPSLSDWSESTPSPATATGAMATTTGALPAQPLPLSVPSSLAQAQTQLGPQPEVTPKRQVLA

[10] = probe aEGFR binding to arrayed compounds – biochemical, biotinylated probe, 635/667 nm fluorescence, primary screen (AID 1097); details: small-molecule microarray, higher = more signal;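 also: probe is a biotinylated anti-EGFR antibody binding compounds printed on slides; score combines fluorescence near 667 nm and signal to noise of each spot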

| SMILES | composite z-score [1] | z-score [2] | z-score [3] | z-score [4] | composite z-score [5] | z-score [6] | composite z-score [7] | composite z-score [8] | composite z-score [9] | composite z-score [10] |
| --- | --- | --- | --- | --- | --- | --- | --- | --- | --- | --- |
| CC(C)[Si](C#Cc1ccc(Oc2ccccc2)cc1)(O[Si](C#Cc1ccc(Oc2ccccc2)cc1)(C(C)C)C(C)C)C(C)C | 0.578 | 1.8 (inactive) | 0.267 (inactive) | 4.06 (inactive) | 0.981 | 1.06 (inactive) | -0.192 | 0.267 | -0.0319 | 0.0746 |
| O=C1c2ccccc2[C@](Cc2ccccc2I)(C(=O)NCCN2CCOCC2)[C@H](c2ccc(CO)cc2)N1C1CCCCC1 | 1.43 | -0.139 (inactive) | -0.156 (inactive) | 0.216 (inactive) | 1.53 | 1.09 (inactive) | 0.227 | 1.12 | 1.06 | 0.521 |
| C=C[C@@H](COC(=O)OC(C)(C)C)N(Cc1ccc(OC)cc1)S(=O)(=O)c1ccc(Br)cc1 | 0.345 | -0.374 (inactive) | -0.521 (inactive) | -0.555 (inactive) | 0.269 | -0.701 (inactive) | 0.047 | 1.07 | 1.12 | -0.0088 |
| COc1cc2c(cc1O)C(C1CC1)N(Cc1sc3ccccc3c1Cl)CC2 (stereo not given) | 0.641 | -26 (active) | -20 (active) | -1.46 (inactive) | 3.15 | -0.587 (inactive) | -0.0468 | -0.181 | 0.579 | -0.149 |
| COC(=O)[C@@]1(Cc2ccc(OC)cc2)[C@H]2c3cc(C(=O)N4CCCC4)n(Cc4ccc(C)c(F)c4F)c3C[C@H]2CN1C(=O)c1ccccc1 | 0.998 | 0.57 (inactive) | 1.48 (inactive) | 1.57 (inactive) | 3.52 | 0.107 (inactive) | 0.505 | 0.214 | 1.04 | 0.178 |
| CN1C(=O)C2C=CC(C(O)c3ccccc3)N(N(c3ccccc3)c3ccccc3)C2C1=O (stereo not given) | -0.124 | 0.0175 (inactive) | 0.808 (inactive) | 0.495 (inactive) | 0.317 | -0.642 (inactive) | 0.603 | 0.141 | 0.422 | -0.0668 |
| C=CCNC(=O)[C@H]1[C@@H]2C(=O)O[C@@H](c3ccccc3)[C@@H](c3ccccc3)N2[C@@H](c2ccccc2OCCO)[C@]12C(=O)Nc1ccc(C#CCCO)cc12 | -0.294 | 1.69 (inactive) | -0.648 (inactive) | 4.32 (inactive) | 2.24 | -0.462 (inactive) | -0.0617 | -0.76 | -0.104 | -0.0353 |
| O=C1OCCC/C=C\[C@H]2OC34C=CCN(Cc5ccccc5)C(=O)[C@H]3N(CCCO)C(=O)[C@@H]4C12 (stereo not given in full) | -0.523 | 0.769 (inactive) | -0.0304 (inactive) | 0.972 (inactive) | 1.83 | 0.872 (inactive) | -0.126 | -1.75 | -0.386 | -0.246 |
| CC(C)C(CO)N1C(=O)[C@@H]2C3C(=O)OCCC/C=C\[C@H]3OC23C=CCN(CCN2CCOCC2)C(=O)[C@@H]13 (stereo not given in full) | 0.463 | 0.366 (inactive) | -0.21 (inactive) | 0.205 (inactive) | -0.272 | -0.241 (inactive) | -0.245 | 0.0867 | 0.0008 | -0.146 |
| NCCCCCNC(=O)[C@@H]1C[C@@H]2C(=O)N[C@@H](Cc3ccccc3)C(=O)N2[C@@H]1c1ccc(O)cc1 | 1.31 | -0.247 (inactive) | -0.448 (inactive) | -0.367 (inactive) | 1.66 | -0.811 (inactive) | -0.0717 | 0.923 | 0.452 | 0.0381 |
| COc1ccc([Si](C)(C)[C@H]2[C@H](CC(=O)N3Cc4ccccc4C[C@H]3CO)O[C@@]3(C(=O)N(Cc4cccc(N5CCC5=O)c4)c4ccccc43)[C@@H]2C)cc1 | 1.57 | -0.441 (inactive) | 0.716 (inactive) | 1.98 (inactive) | 2.26 | 0.192 (inactive) | -0.12 | 0.914 | 1.06 | 0.0478 |
| CC(=O)NCCCC[C@@H]1NC(=O)[C@@H]2C[C@H](C(=O)NCCCCCNC(=O)CS)[C@H](c3cccc(OCCO)c3)N2C1=O | 1.18 | -3.39 (inactive) | -0.0277 (inactive) | -2.5 (inactive) | -0.0484 | 1.16 (inactive) | -0.141 | 1.55 | 0.486 | -0.0808 |
| COc1cc2c(cc1OC)CN(C(=O)[C@@H]1[C@H]3C(=O)O[C@H](c4ccccc4)[C@H](c4ccccc4)N3[C@H](c3ccc(O)cc3)[C@@]13C(=O)Nc1ccccc13)CC2 | 1.35 | 0.27 (inactive) | -0.0755 (inactive) | 0.637 (inactive) | 3.04 | 3.03 (inactive) | -0.115 | 0.497 | 0.347 | -0.115 |
| O=C1C[C@]2(c3ccc([N+](=O)[O-])cc3)C(=O)N(CC(F)(F)F)c3cc(CO)ccc3[C@H]2N1C1CCCCC1 | 0.137 | 0.926 (inactive) | -0.378 (inactive) | -1.03 (inactive) | -0.0451 | 0.685 (inactive) | -0.216 | -0.425 | -1.41 | -0.201 |
| C=CCOC(=O)[C@H]1[C@@H]2C(=O)O[C@@H](c3ccccc3)[C@@H](c3ccccc3)N2[C@@H](c2ccc(OCCOC(=O)[C@H]3C[C@H]4C(=O)N[C@@H](CCCC[N+](C)(C)C)C(=O)N4[C@H]3c3ccc(O)cc3)cc2)[C@]12C(=O)Nc1ccc(I)cc12 | 1.36 | 0.318 (inactive) | -0.503 (inactive) | 0.467 (inactive) | 1.14 | -0.173 (inactive) | 0.331 | 0.733 | 0.209 | 0.0304 |
| COC(=O)[C@@]1(Cc2ccc(OC)cc2)[C@H]2c3cc(C(=O)N4CCCC4)n(Cc4ccc(O)c(OC)c4)c3C[C@H]2CN1C(=O)c1ccccc1 | -0.356 | 0.972 (inactive) | 1.19 (inactive) | 1.18 (inactive) | 3.39 | -0.456 (inactive) | 0.531 | -0.194 | 0.6 | 0.805 |
| N#Cc1ccc(NN2C(C(O)C(c3ccccc3)c3ccccc3)C=CC3C(=O)N(c4ccccc4)C(=O)C32)cc1 (stereo not given) | 1.07 | 0.43 (inactive) | 1.25 (inactive) | 5.53 (inactive) | 3.58 | -0.0873 (inactive) | 0.167 | 0.297 | 1.01 | 0.0981 |
| C[C@H]1C2[C@H](Cc3ccccc3)NC(=O)[C@]23C(=O)N[C@H](Cc2ccccc2)C(=O)N2CCC[C@H]2C(=O)NC/C=C\C/C=C/C3[C@@H]2O[C@]12C (stereo not given in full) | 0.178 | -0.662 (inactive) | -1.06 (inactive) | -1.19 (inactive) | 0.392 | 0.132 (inactive) | -0.175 | 0.177 | 0.492 | -0.13 |
| C=C[C@H](OC)[C@@H](OC(=O)Nc1ccc(OC)cc1)c1ccc(O)c(F)c1 | 0.148 | 0.337 (inactive) | -1.18 (inactive) | 1.3 (inactive) | 1.89 | 0.512 (inactive) | -0.21 | -0.932 | -0.363 | -0.335 |
| C=C(C)[C@@H]1CC=C(C(O)C2C=CC3C(=O)N(c4ccccc4)C(=O)C3N2Nc2ccccc2)CC1 (stereo not given in full) | 1.55 | 0.0118 (inactive) | 0.0527 (inactive) | 0.0587 (inactive) | 3.32 | -0.784 (inactive) | 0.467 | 0.302 | 1.05 | 0.34 |
| C=CCOC(=O)[C@H]1[C@@H]2C(=O)O[C@@H](c3ccccc3)[C@@H](c3ccccc3)N2[C@@H](c2ccc(OCCOC(=O)[C@H]3C[C@H]4C(=O)N[C@@H](CCCCN(C)C)C(=O)N4[C@H]3c3ccc(O)cc3)cc2)[C@]12C(=O)Nc1ccc(I)cc12 | 1.55 | -0.0743 (inactive) | -0.526 (inactive) | -0.698 (inactive) | 2.49 | -0.411 (inactive) | 0.172 | 1.73 | 1.07 | 0.124 |
| COc1cc(COC(C)=O)ccc1OC(C)=O | 0.491 | -2.59 (inactive) | -3.73 (inactive) | -0.724 (inactive) | 0.418 | 3.13 (inactive) | 1.07 | 0.373 | 0.279 | 0.643 |
